Records with an inconclusive call do not appear. Activity calls are given as the source filed them. Calls follow the shape of the dose curve; as a rule, active = well fitted curve in the direction sought with a large enough effect; inconclusive = small, poorly fitted or top-dose-only effect, or another doubt; inactive = no such curve, though single readings can be large; an effect the other way counts as inactive or inconclusive.

Assay [1] can be described thus: Cell Viability - LYMP2-009 (AID 968). Also: nearly all actives have a fitted effect of over 55% in size. Also: potency is read from the fitted curve at half-maximal effect.
Assay [2] can be described thus: Cell Viability - LYMP2-011 (AID 969). Also: nearly all actives have a fitted effect of over 60% in size. The gist of the method: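 2500 cells/well, 5 hr 37 C; compound added, 24 hr 37 C; CellTiter-Glo 30 min RT; luminescence. qHTS concentration-response, Hill-equation AC50. Tetraoctylammonium bromide positive control.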
A short description of assay [3]: Cell Viability - LYMP2-013 (AID 970). Also: nearly all actives have a fitted effect of over 55% in size. Also: potency is read from the fitted curve at half-maximal effect. The gist of the method:
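qHTS; 2500 lymphoblastoid cells/well; 5 hr 37 C settle; cpd 24 hr 37 C; CellTiter-Glo, 30 min RT; luminescence. AC50 = Hill fit.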

Assay [4] is described as follows: Cell Viability - LYMP2-015 (AID 971). Also: nearly all actives have a fitted effect of over 55% in size. The gist of the method: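 Luminescent ATP read-out (CellTiter-Glo) served as the viability measure after lymphoblastoid cells were exposed to compounds for 24 hours at 37 C. Concentration-response data were fitted with the Hill equation to give AC50.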
Assay [5] in a line: Cell Viability - LYMP2-017 (AID 972). Also: series mostly up to about 92 µM; nearly all actives have a fitted effect of over 55% in size. The gist of the method: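 2500 cells/well, 5 h 37 C; cpd 24 h 37 C in complete medium; CellTiter-Glo, 30 min RT; luminescence (ATP). AC50 via Hill fit, qHTS.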
Assay [6] in a line: Cell Viability - LYMP2-019 (AID 973). Also: nearly all actives have a fitted effect of over 55% in size. Also: potency is read from the fitted curve at half-maximal effect. In outline: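 Luminescent ATP read-out (CellTiter-Glo, 30 min room temperature) served as the viability measure after 24 hr treatment of lymphoblastoid cells at 37 C. Concentration-response data were fitted to the Hill equation for AC50.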
The nature of assay [7]: Cell Viability - LYMP2-021 (AID 974). Also: potency is read from the fitted curve at half-maximal effect. The gist of the method:
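Plate 2500 lymphoblastoid cells per well and incubate 5 hr at 37 C. Add compounds over a concentration range and incubate 24 hr at 37 C. Add CellTiter-Glo, wait 30 min at room temperature, read luminescence.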

Assay [8] can be described thus: Cell Viability - LYMP2-023 (AID 975). The gist of the method: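 2500 cells/well, 5 hr 37 C; cpd 24 hr 37 C; CellTiter-Glo, 30 min RT; luminescence. qHTS conc-response, Hill fit -> AC50. Pos ctrl tetraoctylammonium bromide.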
The nature of assay [9]: Cell Viability - LYMP2-025 (AID 976). Also: series mostly up to about 92 µM. In outline: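 Seed 2500 LYMP2-025 cells/well; 5 hr at 37 C; add compound; 24 hr at 37 C; add CellTiter-Glo; 30 min RT; read luminescence. AC50 from Hill-modelled concentration-response.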
The nature of assay [10]: Cell Viability - LYMP2-002 (AID 977). Also: series mostly up to about 92 µM. In outline:
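Luminescent ATP readout (CellTiter-Glo, 30 min room temperature) after 24 h compound exposure at 37 C of a human lymphoblastoid line, 2500 cells/well. AC50 values derived by standard Hill fitting of qHTS concentration-response data.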

Assay [11] is described as follows: Cell Viability - LYMP2-006 (AID 978). Also: series mostly up to about 92 µM; nearly all actives have a fitted effect of over 60% in size. The gist of the method:
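Concentration-dependent loss of intracellular ATP in a human lymphoblastoid line after 24 hr treatment at 37 C was measured by CellTiter-Glo luminescence, with AC50 values obtained from standard Hill-equation modelling.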

Assay [12] is described as follows: Cell Viability - LYMP2-007 (AID 979).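 Also: cells exposed to compound for 24 h before reading; nearly all actives have a fitted effect of over 60% in size.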 The gist of the method: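 Luminescent ATP signal (CellTiter-Glo) serves as the viability read-out after 24 hr compound treatment of lymphoblastoid cells in complete medium at 37 C. Concentration-response data were fitted to the Hill equation to give AC50 values.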
A short description of assay [13]: Cell Viability - LYMP2-008 (AID 980). Also: nearly all actives have a fitted effect of over 60% in size. The gist of the method:
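qHTS, human lymphoblastoid line, 2500 cells/well; 5 hr preincubation, 24 hr compound, 37 C. CellTiter-Glo ATP luminescence. AC50 via Hill equation. Tetraoctylammonium bromide positive control.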

The nature of assay [14]: Cell Viability - LYMP2-010 (AID 981). Also: nearly all actives have a fitted effect of over 55% in size. Also: potency is read from the fitted curve at half-maximal effect. The gist of the method: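 Luminescent ATP signal (CellTiter-Glo) served as the viability read-out. Cells of the human lymphoblastoid line were treated with compound over a concentration range for 24 hours at 37 C, and AC50 values came from Hill-equation modeling.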
Assay [15] in a line: Cell Viability - LYMP2-012 (AID 982).
The nature of assay [16]: Cell Viability - LYMP2-014 (AID 983). Also: series mostly up to about 92 µM; nearly all actives have a fitted effect of over 50% in size. In outline:
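Luminescent ATP signal (CellTiter-Glo, 30 min at room temperature) serves as the viability read-out after 24 hr compound exposure at 37 C. Cells were seeded at 2500 per well and settled 5 hr beforehand.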

Assay [17] is described as follows: Cell Viability - LYMP2-016 (AID 984). Also: nearly all actives have a fitted effect of over 55% in size. In outline: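 Acute toxicity in a Coriell human lymphoblastoid line is scored as loss of intracellular ATP over 24 h of treatment in complete medium. CellTiter-Glo signal is fitted across concentrations with the Hill equation to give AC50.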
The nature of assay [18]: Cell Viability - LYMP2-018 (AID 985). Also: nearly all actives have a fitted effect of over 50% in size. In outline: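 Luminescent ATP signal (CellTiter-Glo, read after 30 min at room temperature) reports viable cells after 24 hr compound treatment at 37 C. Concentration-response data were fitted to the standard Hill equation for AC50.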
Assay [19] in a line: Cell Viability - LYMP2-005 (AID 967). Also: series mostly up to about 92 µM. In outline:
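qHTS viability screen in LYMP2-005 cells: 24 h at 37 C with compound, ATP luminescence via CellTiter-Glo, AC50 from Hill curves.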

In the case of `Cc1cccc(Br)c1`, the Potency result in assay [1], in assay [2], in assay [3], in assay [4], in assay [5] and in assay [6] was “inactive” throughout. Further, the Potency result in [7], in assay [8], in assay [9], in assay [10], in assay [11] and in assay [12] was “inactive” each time. Moreover, the Potency result in assay [13], in assay [14], in [15], in assay [16], in [17] and in [18] was “inactive” throughout.
In the case of `CCOc1cc(OCC)c(C(C)=O)cc1OCC`, the Potency result in assay [1], in assay [2], in [3], in assay [4], in assay [5] and in assay [6] was “inactive” throughout. For the same compound, the Potency result in assay [8], in assay [9], in assay [10], in assay [11], in assay [12] and in [13] was “inactive” each time. Besides, the Potency entry in assay [14], in assay [15], in assay [16], in assay [17] and in [18] was “inactive” throughout.
As to `O=C(O)c1ccc(CO)o1`, in [19], the compound was classed as inactive. The Potency result in [1], in assay [2], in assay [3], in [4], in assay [8] and in assay [9] was “inactive” throughout. Moreover, the Potency result in assay [10], in assay [11], in [13], in assay [16], in assay [17] and in [18] was “inactive” each time.
In the case of `O=Nc1ccc(NO)cc1`, the Potency in [1], in [3], in [6], in assay [7] and in assay [14] was 50.1 µM (active) each time. The Potency entry in assay [8], in [9], in assay [10], in assay [11], in assay [13] and in [16] was “inactive” throughout.
With `CCC(C)O` (stereo not given), in assay [19], the result was inactive. Besides, the Potency entry in [1], in assay [2], in assay [3], in assay [4], in [5] and in assay [6] was “inactive” each time. Further, the Potency result in assay [8], in [9], in assay [10], in assay [11], in assay [12] and in [13] was “inactive” in each case. The Potency result in [14], in [16], in assay [17] and in assay [18] was “inactive” in each case.
With `Cc1ccccc1C(N)=O`, the Potency entry in assay [1], in assay [2], in [3], in [4], in assay [5] and in assay [6] was “inactive” in each case. Also, the Potency entry in assay [7], in assay [8], in [10], in assay [11], in assay [12] and in assay [13] was “inactive” each time. Moreover, the Potency result in [14], in [15], in assay [16], in assay [17] and in [18] was “inactive” throughout.
For the compound `O=C(O)c1cc(Cl)cc(Cl)c1`, the Potency result in assay [1], in assay [2], in assay [3], in assay [4], in [5] and in assay [6] was “inactive” throughout. Also, the Potency entry in assay [7], in [8], in assay [9], in assay [10], in assay [11] and in [12] was “inactive” in each case. Further, the Potency result in assay [13], in assay [14], in assay [15], in assay [16], in assay [17] and in [18] was “inactive” in each case.
Regarding `CC(O)COC(C)(C)C` (stereo not given), the compound was called inactive in assay [19]. The Potency entry in assay [1], in [2], in [3], in assay [4], in assay [6] and in assay [7] was “inactive” each time. In addition, the Potency entry in assay [8], in assay [10], in assay [11], in assay [12], in assay [13] and in assay [14] was “inactive” in each case. The Potency entry in assay [15], in [16], in assay [17] and in assay [18] was “inactive” each time.
As for `Nc1cccc([N+](=O)[O-])c1`, in [19], the compound was classed as inactive. Also, the Potency result in assay [1], in assay [2], in [3], in assay [4], in assay [5] and in [6] was “inactive” throughout. Also, the Potency entry in assay [7], in assay [8], in assay [11], in assay [12], in assay [13] and in assay [14] was “inactive” each time. The Potency entry in [15], in [16], in [17] and in assay [18] was “inactive” throughout.

Source of the values: PubChem BioAssay (NCATS).
